# Reference: the supplement of paper PMC6555819
# How the values were obtained:
# Experiment in all cases: PBM binding z-score (relative to random genomic background probes); higher = stronger binding; sequences stand for … in GC…GCGATTGACAGCGTAGAATGAAGG
# [1] = system: FXR:RXRa (NR concentration 270 nM, RXRa partner concentration 90 nM)
# How it was run: (§1)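 For binding z-scores, the reference was random background probes on custom Agilent 4×180K protein-binding microarrays. These arrays were incubated 1 h with ligand-free nuclear receptor dimers in PBS pH 7.4, 2% milk, 0.02% Triton X-100, 1 mM DTT, 0.2 mg/mL BSA and 0.4 mg/ml salmon testes DNA. Fluorescence was scanned after antibody detection of each partner (one per run) and regression-normalized.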
# [2] = system: LXRa:RXRa (NR concentration 270 nM, RXRa partner concentration 90 nM)
# How it was run: as §1
# [3] = system: LXRa homodimer (NR concentration 270 nM)
# How it was run: as §1
# [4] = system: LXRb:RXRa (NR concentration 270 nM, RXRa partner concentration 90 nM)
# How it was run: as §1
# [5] = system: LXRb homodimer (NR concentration 270 nM)
# How it was run: as §1
# [6] = system: PPARa:RXRa (NR concentration 270 nM, RXRa partner concentration 90 nM)
# How it was run: as §1
# [7] = system: PPARg:RXRa (NR concentration 180 nM, RXRa partner concentration 90 nM)
# How it was run: as §1
# [8] = system: PPARg:RXRa 270nM:90nM, anti-RXR (NR concentration 270 nM, RXRa partner concentration 90 nM)
# How it was run: as §1
# [9] = system: PPARg:RXRa 30nM:10nM, anti-RXR (NR concentration 30 nM, RXRa partner concentration 10 nM)
# How it was run: as §1
# [10] = system: PPARg:RXRa 90nM:30nM, anti-RXR (NR concentration 90 nM, RXRa partner concentration 30 nM)
# How it was run: as §1
Sequence,PBM binding z-score [1],PBM binding z-score [2],PBM binding z-score [3],PBM binding z-score [4],PBM binding z-score [5],PBM binding z-score [6],PBM binding z-score [7],PBM binding z-score [8],PBM binding z-score [9],PBM binding z-score [10]
CCGACTGGCGCAAGGTTACCATAACGCACAGCCA,0.175,0.561,-0.255,0.645,-0.776,0.766,0.701,-0.0732,-0.409,-0.61
CGTCCAAGGTCAGCAGGTCAGGGAAAGCGACGTG,5.75,3.75,0.358,3.11,-0.252,4.79,4.23,4.7,1.38,3.21
TGTCAAAGTTCAAATGTAACGTAAGTATCCACAC,7.51,6.72,5.84,4.79,3.48,5.53,8.25,7.12,5.15,6.93
CAAACTAGGTCAACGTCAAAGTCGGTTTGTGCCA,3.78,2.64,0.425,1.92,0.247,5.24,8.49,6.68,4.95,6.72
TCTATTGGTTGAAGGGCAACCGACGAGTCCGTTT,0.476,0.767,0.01,0.546,0.657,1.23,0.669,2.98,3.37,3.23
CCTTACGGGTCACTGACAGGTTATAGAATTTGGA,5.11,4.02,0.265,3.45,0.0176,4.89,4.24,4.49,1.75,3.35
GAATATAGGTAATACAAGGTGAAAGTCCGATTGT,1.61,2.61,0.76,1.01,0.0272,2.77,3.39,3,0.987,2
CCTGCTAGGTCATGGTTAGCTAATCTACAGTATG,3.74,2.32,-0.0293,1.71,-0.265,3.76,2.65,3.06,0.508,2.06
GCTAGTTGGTCAGTAAAAGGTCACACAACGGTCG,3.52,4.37,4.08,4.15,0.685,4.73,3.31,4.38,2.61,4.66
TAGCCTGGGTCATTCAGGGGCCAGTATAGAAAGC,3.88,2.28,-0.548,2.04,0.00492,3.65,2.29,2.38,0.19,1.47
CGAACGAGGGCATGAGTTGATAGCGAATGCCGAT,0.658,0.274,-0.522,-0.0069,-0.724,1.51,1.34,1.65,0.171,1.04
ACTATTAGTTGAGACGAGGGCAACCCATAGGTTG,0.567,-0.017,-0.102,0.0689,0.34,0.296,0.846,0.162,0.398,0.326
AGAACGGGGGCAATGAGTTGATAGCACGGGTGGC,2.35,2.45,0.461,4.18,6.07,3.66,2.98,4.15,2.33,3.26
TCTATTAGTGGATTAGGGCAACCGAAACAGCGGA,0.803,0.521,0.262,0.532,0.78,0.571,0.412,1.68,3.07,2.64
ACTAGCAGGCCAAGTTTGGGTCATTCAAACAAAG,0.394,0.425,-0.172,0.818,-0.545,1.8,0.0288,0.215,-0.284,-0.177
CCGACTGGGGCATAGGGTTACCATAAGCCAGCCC,0.216,1.62,-0.605,0.389,-0.905,2.07,3.45,4.29,2.36,4
ATCTCTAGGTAAAGATAGTTCAGTGCATGCAAAT,0.301,4,0.693,0.899,0.443,0.697,0.357,0.286,0.0573,0.225
CCTACTGAGCCAAGGTCATTGATCAGTCAAAGCA,3.46,3.43,1.43,3.3,0.637,3.61,0.656,1.62,0.331,0.858
AGAATGAGGTTATTAAGGTCAGGGAATTGCGGTC,4.55,4.8,3.44,3.59,0.546,4.4,3.54,4.22,1.62,3.18
ACTATTAGTTGAGACGAGGGCAAGCGATAGGTTG,0.338,-0.125,-0.12,-0.138,-0.0702,0.257,0.699,0.134,0.381,0.467
CGTCCAAGGACATAGGAGGTCAGTGAAGACAGAT,1.5,1.47,1.23,1.26,-0.58,2.02,0.76,0.564,0.000734,0.268
TATGCAGGGTCAAAGGCCAGAGTACGAATGTCGA,7.19,5.51,1.34,4.46,0.828,6.1,7.42,6.8,4.59,6.57
CGTCCAAGGTTAGAGAGGTCAGTGAATGCCGAGT,2.67,3.01,1.94,2.48,-0.312,3.11,0.589,1.66,-0.029,0.655
ATATCTAGGTTAAGGGTCATTCAGGTTGGTTCGC,5.3,5.06,3.85,4.75,2.55,6.83,11.7,10.3,10.8,12.4
